# Laboratory results reported in PubChem BioAssay AID588405 (Sanford-Burnham Center for Chemical Genomics, 2011).
# Several values for one entry are separate records, joined by “and”; a condition that tells them apart may be missing. Equal values may be shown once. Screen size: about 360,000 compounds; about 6,200 (1.7%) were called active.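 The calls were made as follows: active = inhibition of at least 50% at 20 µM; inactive = the rest.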 Only a selection was taken, and actives are over-represented in it overall.
# Assay: Peg3 promoter-driven luciferase inhibitors, primary screen, cell-based, HeLa, luciferase luminescence (AID 588405)
# Details: HeLa PEG-Prom luciferase reporter, overnight, at 20 µM, hits give high values
row,Structure (SMILES),inhibition
1,CC(C)(C)N1C(=O)c2c(C(=O)OCc3ccccc3)[nH]c(-c3ccccc3)c2C1=O,24.2% (inactive)
2,Cc1nc2c(OCc3cccc(Cl)c3)cccn2c1N(C)CC1CC1,-12.2% (inactive)
3,COc1ccc(OC)c(C(=O)NC(CC(N)=O)c2ccc(N3CCC(N4CCCCC4)CC3)c([N+](=O)[O-])c2)c1 (stereo unspecified),0.66% (inactive)
4,COc1ccc(C(=O)O/N=C(\N)Cc2ccc(Cl)cc2Cl)cc1OC,110% (active)
5,O=C(Nc1ccc(S(=O)(=O)N2CCOCC2)cc1)C1CCN(S(=O)(=O)c2ccc(Cl)cc2)CC1,20.9% (inactive)
6,O=S(=O)(Nc1cccc(-n2cnnn2)c1)c1cnc(Cl)c(Cl)c1,3.56% (inactive)
7,O=C(CSc1nc(Nc2ccccc2)nc(N2CCOCC2)n1)Nc1cc(Cl)ccc1O,86.5% (active)
8,CC(=O)NN=C(C)c1ccc(NC(=O)C2CC2)cc1,-1.94% (inactive)
9,COc1ccc2c(CN3CCN(S(=O)(=O)c4cccs4)CC3)cc(=O)oc2c1,0.03% (inactive)
10,Cc1cc2oc3ccc(NCCC4CCCN4C)cc3c(=O)c2cc1C (stereo unspecified),103% (active)
11,Cc1c(CN2CCC(CO)(CCOc3ccccc3)CC2)[nH]c2ccc(Cl)cc12,85.4% (active)
12,Cc1ccccc1CN1C(=O)c2ccccc2Sc2ccc(C(=O)NCCCN3CCOCC3)cc21,26.3% (inactive)
13,CC(=O)Nc1c2c(nn1-c1cccc(C)c1)CSC2,1.92% (inactive)
14,CCOc1ncccc1C(=O)NNC(=O)c1cccc(S(=O)(=O)Nc2ccccc2OC)c1,6.59% (inactive)
15,CC1CC(C)CN(CC(=O)N2c3ccccc3CCc3ccccc32)C1 (stereo unspecified),9.54% (inactive)
16,CCc1nc2ccc(C(=O)N(C)Cc3ccco3)cn2c1N(C)C(=O)Cc1ccccc1,8.02% (inactive)
17,COc1ccc(OC)c(NC(=O)c2sc3nc(C)cc(C)c3c2N)c1,-12.4% (inactive)
18,CCOC(=O)C1=CC[C@@H](c2ccncc2)N(S(=O)(=O)c2ccc(C)cc2)C1,27.8% (inactive)
19,O=C(/C=C/Sc1ncn[nH]1)c1ccc(Cl)cc1,100% (active)
20,O=C(CC(O)(C(F)(F)F)C(F)(F)F)Nc1ccc(Cl)c(Cl)c1,69.9% (active)
21,CC1(C(=O)NS(=O)(=O)C2CC2)CCCN(C(=O)CSc2ccccc2)C1 (stereo unspecified),8.07% (inactive)

row,Structure (SMILES),inhibition
1,COc1ccc(NC(=O)C2Cc3c(-c4ccc5c(c4)OCO5)ccnc3O2)cn1 (stereo unspecified),21.4% (inactive)
2,COC(=O)CCCCC1=CCC2C(=O)C=C(O)C2C1 (stereo unspecified),0.22% (inactive)
3,CN(C)CCCOc1ccc(-c2ccc3nccn3c2)cn1,-2.16% (inactive)
4,O=C(/C=C/c1ccc(F)cc1)NC(=S)NNC(=O)c1cccnc1,8.82% (inactive)
5,c1ccc(-n2cccc2)c(N2CCCCC2)c1,2.67% (inactive)
6,CSc1ncnc2c1ncn2CC(=O)C1CCC2C3CCC4=CC(=O)CCC4(C)C3CCC12C (stereo unspecified),105% (active)
7,COc1ccc(C(CC(=O)Nc2ccc(C)cc2)NC(=O)C(F)(F)F)cc1 (stereo unspecified),3.66% (inactive)
8,COc1ccc(Cl)cc1NC(=O)CCS(=O)(=O)c1ccc(Br)cc1,21.8% (inactive)
9,COC(=O)c1c(C)[nH]c(C(=O)/C=C/c2ccc(Cl)cc2)c1C,-126% (inactive)
10,Cc1cc(Br)ccc1NC(=O)c1cnc(N2CCN(c3ccccn3)CC2)c2ccccc12,64.2% (active)
11,COc1ccc(N2C(=O)CCC(C(=O)Nc3ccccn3)C2c2ccc(OC)c(OC)c2)cc1 (stereo unspecified),12.5% (inactive)
12,CC1CN(Cc2ccccc2)C(=S)NC1=O (stereo unspecified),-2.37% (inactive)
13,CN(CCOc1ccc(CC2SC(=O)NC2=O)cc1)c1ccccn1 (stereo unspecified),-26.7% (inactive) and -30.1% (inactive)
14,CC(=O)Nc1cccc(-c2cc(NC=O)c3ncc(-c4ccc(F)c(Cl)c4)n3c2)c1,40.1% (inactive)
15,COC(=O)c1cc(C(=O)N(Cc2ccccc2)c2ccccn2)cc([N+](=O)[O-])c1,5.92% (inactive)
16,COc1ccc(-c2nnc(SC(=O)N3c4ccccc4Sc4ccccc43)o2)cc1,51.3% (active)
17,OC(c1ccccc1)c1nc(/C=C/c2ccc(C(F)(F)F)cc2)cs1 (stereo unspecified),3.42% (inactive)
18,CC(C)(C)c1nnc2sc(SCC(O)=C(C#N)c3nc4ccccc4[nH]3)nn2c1=O,20.3% (inactive)
19,Cc1cc(C)c2c(Cn3ccnc3)cc(=O)oc2c1,18.3% (inactive)
20,Cc1cccc(/C(N)=N/OC(=O)c2ccccc2Cl)c1,-145% (inactive)
21,O=C(Nc1ccc(Cl)c(C(F)(F)F)c1)C1Cc2c(-c3ccccc3Oc3ccccc3)ccnc2O1 (stereo unspecified),26.9% (inactive)

row,Structure (SMILES),inhibition
1,COc1ccccc1NC(=O)CC(NCCN(C)C)C(=O)O (stereo unspecified),6.79% (inactive)
2,CCCOc1ccc(/C=N/NC(=O)C2CC2)c(OCCC)c1,-4.16% (inactive)
3,CCOC(=O)C(=Cc1ccccc1OC)C(=O)OCC,33.3% (inactive)
4,CCCC[C@@H]1CN=C(N)N1CCc1cc(C(F)(F)F)cc(C(F)(F)F)c1,64.1% (active)
5,CCN(C(=O)COc1ccc(C(=O)c2ccccc2)cc1)c1ccccc1,2.39% (inactive)
6,CN(C)CCNC(=O)c1cccc(-c2cnc3c(NC=O)cc(-c4cccc(C(F)(F)F)c4)cn23)c1,98.7% (active)
7,Cc1cc(NC(=O)CSc2nc(C(C)C)nc3sc4c(c23)CCC(C)C4)no1 (stereo unspecified),-3.65% (inactive)
8,COc1ccc(-c2cc(NC(C)=O)c3ncc(-c4cc(OC)c(OC)c(OC)c4)n3c2)cn1,9.76% (inactive)
9,CCCN(c1ccc(C)cc1)c1nc(=O)c2cccnc2s1,8.6% (inactive)
10,CCCCNC(=O)c1nc(C2CCN(S(=O)(=O)c3ccc(F)c(F)c3)CC2)oc1-c1cccc(C(F)(F)F)c1,13.3% (inactive)
11,COc1ccc(CN(C(=O)CSc2nnc(-c3ccc(OC)c(OC)c3)o2)c2ccc(F)cc2)cc1,30.6% (inactive)
12,C/C(=N\NC(=O)Cc1ccc(Cl)cc1)c1ccccn1,104% (active)
13,OC[C@@H]1CN(Cc2ccc(-c3ccccc3)cc2)C[C@H](n2cnc3c(NC4CCCC4)ncnc32)O1,19.6% (inactive)
14,O=C(Nc1cccc([N+](=O)[O-])c1)N1CCc2ccccc2C1,-236% (inactive)
15,COc1ccc(/C=C2\SC(=S)N(CCC(=O)N3CCOCC3)C2=O)cc1OC,-27.5% (inactive)
16,COc1ccc(NC(=O)C(Br)C(C)C)cc1 (stereo unspecified),-6.38% (inactive)
17,CCCOc1ccc(Cl)cc1Nc1nc(NCCO)nc(N2CCCC2)n1,9.9% (inactive)
18,O=C(Nc1nnc(-c2ccc(F)cc2)s1)c1c(F)cccc1Cl,-27.2% (inactive)
19,Cc1cccc(NC(=O)CN2CCN(C(=O)C3CCN(C(=O)/C=C/c4ccccc4)CC3)CC2)c1C,-10.7% (inactive)
